Screening results as filed in PubChem.
JMJD2A Tudor inh: qHTS Assay for Inhibitors of JMJD2A-Tudor Domain | AlphaScreen JMJD2A-Tudor / H3K4me3 peptide binding | Potency, µM (top dose mostly 114 µM), without a hit: at the top dose activity change, negative = inhibition, actives largely listed as inhibitors | 390,000 tested, 4.4% active | AID 504339, 2011; further: on the % scale 0 is the no-effect control and ±100 the full control effect; nearly all actives have a fitted effect of over 50% in size
PLK1 PBD inh: qHTS for Inhibitors of PLK1-PDB (polo-like kinase 1 - polo-box domain): Primary Screen; AID 720504, 2013; Potency, µM, inactives show max response, negative = inhibition, usual class: inhibitors; 360,000 tested, 2.8% active; Plk1 PBD binding of FITC phosphopeptide, fluorescence polarization; further: series mostly up to about 57 µM; on the % scale 0 is the no-effect control and ±100 the full control effect; nearly all actives have a fitted effect of over 65% in size
BAZ2B inh: qHTS Assay for Inhibitors of BAZ2B | AlphaScreen BAZ2B-H3K14Ac peptide displacement | Potency, µM (titrated, usually from 114 µM), without a hit: top-dose activity change, negative = inhibition, usual class: inhibitors | 360,000 tested, 4.4% active; further: on the % scale 0 is the no-effect control and ±100 the full control effect; nearly all actives have a fitted effect of over 60% in size
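Inhibition is scored as reduced AlphaScreen emission. The BAZ2B/b-H3(5-23)K14Ac complex (50 nM each) in PBS pH 7.4, 0.01% Tween-20 meets compound (up to 110 uM) for 30 min at RT before bead addition.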
HP1b chromo inh: HTS for Inhibitors of HP1-beta Chromodomain Interactions with Methylated Histone Tails. AlphaScreen HP1-beta / biotin-H3K9me3 peptide binding. 390,000 tested, 0.56% active. Potency, µM (doses to about 114 µM), inactives show at the top dose activity change, negative = inhibition, usual class: inhibitors; further: nearly all actives have a fitted effect of over 70% in size
Target sequence (P83916 whole entry, looked up): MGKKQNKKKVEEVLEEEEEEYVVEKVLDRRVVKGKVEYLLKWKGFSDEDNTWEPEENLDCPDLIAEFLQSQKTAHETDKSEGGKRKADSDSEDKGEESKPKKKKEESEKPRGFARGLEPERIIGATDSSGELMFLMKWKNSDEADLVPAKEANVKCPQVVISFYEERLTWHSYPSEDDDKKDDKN
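Compound inhibition of the preformed complex between 50 nM HP1-beta and 50 nM biotinylated H3K9me3 peptide was read by AlphaScreen. Buffer was PBS pH 7.4 with 0.01% Tween-20. Incubations ran 30 min at room temperature, with 10 ug/mL donor/acceptor beads.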
Sfp inh: qHTS Assay for Inhibitors of Bacillus subtilis Sfp phosphopantetheinyl transferase (PPTase). Biochemical Sfp PPTase activity, qHTS. Potency, µM, inactives show largest response in the series, negative = inhibition, usual class: inhibitors. 310,000 tested, 3.5% active;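 further: the enzyme is Sfp with the accession as filed and its product quenches rhodamine fluorescence; 0% = enzyme reaction without inhibitor and -100% = no enzyme wells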
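Fluorescence-quenching assay with 15 nM Sfp, 5 uM rhodamine-CoA and 12.5 uM BHQ-2-labelled ybbR peptide in pH 7.6 Hepes/MgCl2 buffer. Enzyme was pre-incubated with compound for 15 min at room temperature. Rate was taken from the 30-min fluorescence change (525/598 nm).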
G9a inh: qHTS Assay for Inhibitors of Histone Lysine Methyltransferase G9a; G9a H3K9 monomethylation, AlphaScreen, 2 h; Histone-lysine N-methyltransferase EHMT2 (Homo sapiens), Q96KQ7; AID 504332, 2011; 350,000 tested, 8.8% active; Potency, µM (top dose mostly 102 µM), without a hit: at the top dose activity, negative = inhibition, hits mostly inhibitors; further: on the % scale 0 is the no-effect control and ±100 the full control effect; nearly all actives have a fitted effect of over 75% in size
Target sequence (Q96KQ7 913-1193 limits assumed): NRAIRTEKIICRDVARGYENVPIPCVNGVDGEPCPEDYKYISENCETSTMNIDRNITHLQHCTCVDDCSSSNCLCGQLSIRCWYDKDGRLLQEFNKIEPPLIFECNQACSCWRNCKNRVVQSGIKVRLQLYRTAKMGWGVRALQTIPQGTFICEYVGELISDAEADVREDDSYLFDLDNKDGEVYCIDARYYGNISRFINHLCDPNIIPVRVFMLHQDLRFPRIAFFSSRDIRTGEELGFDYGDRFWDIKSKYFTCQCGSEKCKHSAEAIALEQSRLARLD
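Methyltransferase reactions run at room temperature for 2 h (20 nM enzyme, 500 nM biotin-H3K9 peptide, 20 uM SAM) after a 15 min compound preincubation; product detected by AlphaScreen beads and anti-H3K9me1 antibody.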
Numbers without * were called inactive; u = inconclusive; x = no result shown; [ ] = dose if it differs, or a comment. Compounds with a hit are over-represented: about 12% of the library has one in this group of screens. The call rests on the fitted dose curve; in most records, active means well fitted curve in the direction sought with a large enough effect; inconclusive means small, poorly fitted or top-dose-only effect, or another doubt; inactive means no such curve, though single readings can be large; an effect the other way counts as inactive or inconclusive. Potency means the concentration at half of the fitted maximal effect.

SMILES	JMJD2A Tudor inh	PLK1 PBD inh	BAZ2B inh	HP1b chromo inh	Sfp inh	G9a inh
CC(=O)Nc1ccc(NC(=O)C2(C)CC2(Cl)Cl)cc1 (configuration not stated)	u	21µM*	-7%	-14%	-8%	10%
CN1CCN(c2ncc3nc(-c4ccc(Cl)cc4)c(=O)n(Cc4ccc(F)cc4)c3n2)CC1	x	x	x	x	-20%	-5%[0.501 µM]
Cc1cccc(-c2nnc(SCC(=O)NC3CCCCC3)o2)c1	3%	x	1%	35%	x	-4%[59 µM]
CCN1CCN(c2ccc(S(=O)(=O)N3CCOCC3)cc2NC(=O)c2ccc(F)cc2Cl)CC1	10%	5%	6%	44%	x	40µM*
CC(=O)OC1=C(C#N)Cn2ccc3cccc1c32	x	x	-12%	x	-2%	11µM*
COc1cccc(OCCOc2ccccc2[N+](=O)[O-])c1	40%	-1%	x	103%	x	x
COc1ccc(-c2c(C#N)c(N)nc3sc(C(=O)c4ccccc4)c(N)c23)cc1	15%	-19%	23%	86%	-4%	50µM*
COc1ccccc1-c1nn2c(-c3cc(-c4ccccc4)n[nH]3)nnc2s1	-10%[57.1 µM]	x	x	4%[57 µM]	x	x
CC(NS(C)(=O)=O)C(c1cccs1)N1CCN(c2ccc(F)cc2)CC1 (configuration not stated)	-27%	-6%	-8%	2%	-14%	-11%[59 µM]
COc1cc(/C=N/N2CCN(c3ccc(Cl)cc3)CC2)cc(OC)c1OC(C)=O	-6%	-4%	0%	9%	3%	x
CCN(CC(=O)NC(C)C)C(=O)c1ccc(S(=O)(=O)N(C)c2ccccc2OC)cc1	u	3µM*	-8%	u	3%	13%[59 µM]
CCOC(=O)Cc1csc(NC(=O)NC2(C(F)(F)F)Oc3cc(Cl)c(Cl)cc3O2)n1	u	21µM*	u	3%	u	13µM*
CCOc1ccc(NC(=O)Cn2c(=O)n(-c3ccccc3)c(=O)c3ccc(C(=O)NCc4ccc5c(c4)OCO5)cc32)cc1	-13%	x	x	19%	x	9%[59 µM]
Nc1nc(-c2ccc3c(c2)OCCO3)c(CC(=O)O)s1	-19%	-14%	-31%	19%	-20%	x
O=C(CCN1C(=O)/C(=C/c2cccs2)SC1=S)N1CCCCC1	u	1%	8.9µM*	u	-11%	10µM*
CCc1nc2ccc(C(=O)Nc3ccc(OC)c(OC)c3)cn2c1N(C)C(=O)Cc1ccccc1	x	-3%	x	x	x	x
Cc1cc(/C=N/n2cnnc2)c(C)n1-c1ccc(OCc2ccc(Cl)cc2)cc1	45µM*	2%	79µM*	u	45µM*	40µM*
O=C(CCN1C(=O)/C(=C\c2ccccc2)SC1=S)N1CCCCC1	-23%	16%	-10%	-13%	3%	-11%[59 µM]
CC(=O)c1ccc(NC(=O)c2nc(-c3ccccc3)n(-c3ccc(Cl)cc3)n2)cc1	-20%	x	u	28%	x	-22%[59 µM]
COc1cccc(CN2CCC(N(CCc3ccccc3)Cc3ccccc3)CC2)c1OC	0.89µM*	-9%	50µM*	u	40µM*	8.9µM*
Cc1ccc(C(=O)N/C(=C/c2ccco2)C(=O)N2CCCCCC2)cc1	-31%	-9%	-8%	-20%	-5%	71µM*
COC(=O)C1=C(C)N(c2ccc(C)c(C)c2)/C(=C/c2ccc(O)cc2)C1=O	-29%	-2%	1%	5%	-5%	u
CCOC(=O)[C@]12CCC=C1N(Cc1ccc(Cl)cc1Cl)C(=O)[C@H](CC(=O)NCCc1ccccc1OC)C2	x	-2%	x	x	x	x
COCCCN(C(=O)C(C)Oc1ccc(Br)cc1)c1c(N)n(Cc2ccccc2)c(=O)[nH]c1=O (configuration not stated)	-4%	3%	3%	16%	x	u
COc1ccc(Br)cc1CN1CCN(c2ncccn2)CC1	22µM*	3%	x	u	x	x
SMILES	JMJD2A Tudor inh	PLK1 PBD inh	BAZ2B inh	HP1b chromo inh	Sfp inh	G9a inh
COc1ccc(C2Nc3ccccc3C(=O)N2Cc2ccccc2)cc1COc1cccc(Cl)c1 (configuration not stated)	-3%	x	x	x	x	x
CN=c1scc(-c2ccco2)n1/N=C/c1ccc(O)c(O)c1	-27%[11.4 µM]	u	28µM*	u	50µM*	11µM*
CCOC(=O)/C=C/C(=O)Nc1cccc([N+](=O)[O-])c1	u	3.4µM*	u	u	2.8µM*	u
Nc1nc(NCCc2ccccc2)c2[nH]cnc2n1	-25%	x	x	66%	x	x
Brc1ccc(-c2nc3ccccn3c2Nc2ccc3c(c2)OCCO3)o1	-18%	x	x	9%	x	u
CC(NCc1ccc(S(N)(=O)=O)cc1)C(=O)N1CCc2ccccc21 (configuration not stated)	-14%	-7%	-18%	28%	4%	4%
O=C(O)c1ccc(S(=O)(=O)N[C@@H](Cc2ccc(O)cc2)C(=O)O)cc1	-23%	x	u	x	-17%	-33%[12.7 µM]
COc1cc2c(cc1OC)C(c1ccc(-c3ccc(Cl)c(Cl)c3)o1)=NCC2	18µM*	-2%	u	u	20µM*	14µM*
CCCC(=O)Nc1ccc2nc(SCC(=O)Nc3nccs3)sc2c1	79µM*	-4%	u	-10%	-13%	u
COc1ccc(NC(=O)c2ccc(=O)oc2)cc1	-22%	-8%	-4%	36%	10%	50µM*
CCNc1nc(NCC)n2c(SCC(=O)Nc3ccc(NC(C)=O)cc3)nnc2n1	-25%	-5%	50µM*	0%	x	50µM*
Cc1cc(-c2ccc(S(=O)(=O)Nc3cccc(C)c3C)s2)on1	4%	x	1%	35%	x	-4%[59 µM]
O=C(NN=C1CCCC1)c1ccc(Cl)cc1	-7%	-7%	u	46%	-1%	-5%
CNc1sc(C(=O)c2ccccc2F)c(N)c1-c1nc2ccccc2s1	50µM*	-1%	40µM*	u	-30%	u
